Numbering of substitutions follows the chain as printed.
Key:
Assay in all cases: PBM; 200 nM protein, PBS
Conditions in all cases: dsDNA, one strand shown
[1] = biological target: T1, SIX6 (Homo sapiens, UniProt O95475 114-200, L167I)
T1 sequence: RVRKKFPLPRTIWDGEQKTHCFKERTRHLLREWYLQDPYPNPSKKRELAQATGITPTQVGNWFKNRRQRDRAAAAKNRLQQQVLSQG

[2] = biological target: T2, SIX6 (Homo sapiens, UniProt O95475 114-200, L143V)
T2 sequence: T1 sequence with L30V, I54L

[3] = biological target: T3, SIX6 (Homo sapiens, UniProt O95475 114-200, H141N)
T3 sequence: T1 sequence with H28N, I54L

[4] = biological target: T4, SIX6 (Homo sapiens, UniProt O95475 114-200, T165P)
T4 sequence: T1 sequence with T52P, I54L

[5] = biological target: T5, SIX6 (Homo sapiens, UniProt O95475 114-200, L167M)
T5 sequence: T1 sequence with I54M

[6] = biological target: T6, SIX6 (Homo sapiens, UniProt O95475 114-200, L143M)
T6 sequence: T1 sequence with L30M, I54L

[7] = biological target: T7, SIX6 (Homo sapiens, UniProt O95475 114-200, L143I)
T7 sequence: T1 sequence with L30I, I54L

[8] = biological target: T8, SIX6 (Homo sapiens, UniProt O95475 114-200, T165G)
T8 sequence: T1 sequence with T52G, I54L

[9] = biological target: T9, SIX6 (Homo sapiens, UniProt O95475 114-200, T139Q)
T9 sequence: T1 sequence with T26Q, I54L

[10] = biological target: T10, SIX6 (Homo sapiens, UniProt O95475 114-200, T165A)
T10 sequence: T1 sequence with T52A, I54L

[11] = biological target: T11, SIX6 (Homo sapiens, UniProt O95475 114-200, L167V)
T11 sequence: T1 sequence with I54V

[12] = biological target: T12, SIX6 (Homo sapiens, UniProt O95475 114-200)
T12 sequence: T1 sequence with I54L

[13] = biological target: T13, SIX6 (Homo sapiens, UniProt O95475 114-200, T165I)
T13 sequence: T1 sequence with T52I, I54L

Sequence	binding signal [1]	binding signal [2]	binding signal [3]	binding signal [4]	binding signal [5]	binding signal [6]	binding signal [7]	binding signal [8]	binding signal [9]	binding signal [10]	binding signal [11]	binding signal [12]	binding signal [13]
GGCCCCGA	9 upbm affinity estimate (log intensity, higher = more binding, comparable within an allelic series)	8.8 upbm affinity estimate (log intensity, higher = more binding, comparable within an allelic series)	8.92 upbm affinity estimate (log intensity, higher = more binding, comparable within an allelic series)	8.86 upbm affinity estimate (log intensity, higher = more binding, comparable within an allelic series)	8.96 upbm affinity estimate (log intensity, higher = more binding, comparable within an allelic series)	8.93 upbm affinity estimate (log intensity, higher = more binding, comparable within an allelic series)	8.91 upbm affinity estimate (log intensity, higher = more binding, comparable within an allelic series)	9.02 upbm affinity estimate (log intensity, higher = more binding, comparable within an allelic series)	9.12 upbm affinity estimate (log intensity, higher = more binding, comparable within an allelic series)	8.81 upbm affinity estimate (log intensity, higher = more binding, comparable within an allelic series)	8.95 upbm affinity estimate (log intensity, higher = more binding, comparable within an allelic series)	8.99 upbm affinity estimate (log intensity, higher = more binding, comparable within an allelic series)	8.84 upbm affinity estimate (log intensity, higher = more binding, comparable within an allelic series)
CGTATCAA	11.1 upbm affinity estimate (log intensity, higher = more binding, comparable within an allelic series)	10.2 upbm affinity estimate (log intensity, higher = more binding, comparable within an allelic series)	11.2 upbm affinity estimate (log intensity, higher = more binding, comparable within an allelic series)	9.64 upbm affinity estimate (log intensity, higher = more binding, comparable within an allelic series)	10.6 upbm affinity estimate (log intensity, higher = more binding, comparable within an allelic series)	11.1 upbm affinity estimate (log intensity, higher = more binding, comparable within an allelic series)	10.3 upbm affinity estimate (log intensity, higher = more binding, comparable within an allelic series)	11.1 upbm affinity estimate (log intensity, higher = more binding, comparable within an allelic series)	11 upbm affinity estimate (log intensity, higher = more binding, comparable within an allelic series)	11.1 upbm affinity estimate (log intensity, higher = more binding, comparable within an allelic series)	10.9 upbm affinity estimate (log intensity, higher = more binding, comparable within an allelic series)	10.9 upbm affinity estimate (log intensity, higher = more binding, comparable within an allelic series)	11 upbm affinity estimate (log intensity, higher = more binding, comparable within an allelic series)
ATGGCCGC	8.86 upbm affinity estimate (log intensity, higher = more binding, comparable within an allelic series)	8.81 upbm affinity estimate (log intensity, higher = more binding, comparable within an allelic series)	8.75 upbm affinity estimate (log intensity, higher = more binding, comparable within an allelic series)	8.94 upbm affinity estimate (log intensity, higher = more binding, comparable within an allelic series)	8.89 upbm affinity estimate (log intensity, higher = more binding, comparable within an allelic series)	8.74 upbm affinity estimate (log intensity, higher = more binding, comparable within an allelic series)	8.82 upbm affinity estimate (log intensity, higher = more binding, comparable within an allelic series)	8.77 upbm affinity estimate (log intensity, higher = more binding, comparable within an allelic series)	8.7 upbm affinity estimate (log intensity, higher = more binding, comparable within an allelic series)	8.69 upbm affinity estimate (log intensity, higher = more binding, comparable within an allelic series)	8.93 upbm affinity estimate (log intensity, higher = more binding, comparable within an allelic series)	8.75 upbm affinity estimate (log intensity, higher = more binding, comparable within an allelic series)	8.83 upbm affinity estimate (log intensity, higher = more binding, comparable within an allelic series)
AGATCCTC	10.5 upbm affinity estimate (log intensity, higher = more binding, comparable within an allelic series)	9.98 upbm affinity estimate (log intensity, higher = more binding, comparable within an allelic series)	10.3 upbm affinity estimate (log intensity, higher = more binding, comparable within an allelic series)	9.64 upbm affinity estimate (log intensity, higher = more binding, comparable within an allelic series)	–	10.5 upbm affinity estimate (log intensity, higher = more binding, comparable within an allelic series)	9.91 upbm affinity estimate (log intensity, higher = more binding, comparable within an allelic series)	–	10.6 upbm affinity estimate (log intensity, higher = more binding, comparable within an allelic series)	10.4 upbm affinity estimate (log intensity, higher = more binding, comparable within an allelic series)	10.2 upbm affinity estimate (log intensity, higher = more binding, comparable within an allelic series)	10.4 upbm affinity estimate (log intensity, higher = more binding, comparable within an allelic series)	–
CGCGCTCC	8.99 upbm affinity estimate (log intensity, higher = more binding, comparable within an allelic series)	8.9 upbm affinity estimate (log intensity, higher = more binding, comparable within an allelic series)	8.83 upbm affinity estimate (log intensity, higher = more binding, comparable within an allelic series)	9.01 upbm affinity estimate (log intensity, higher = more binding, comparable within an allelic series)	8.97 upbm affinity estimate (log intensity, higher = more binding, comparable within an allelic series)	9.06 upbm affinity estimate (log intensity, higher = more binding, comparable within an allelic series)	8.97 upbm affinity estimate (log intensity, higher = more binding, comparable within an allelic series)	8.86 upbm affinity estimate (log intensity, higher = more binding, comparable within an allelic series)	9.04 upbm affinity estimate (log intensity, higher = more binding, comparable within an allelic series)	8.97 upbm affinity estimate (log intensity, higher = more binding, comparable within an allelic series)	8.93 upbm affinity estimate (log intensity, higher = more binding, comparable within an allelic series)	8.91 upbm affinity estimate (log intensity, higher = more binding, comparable within an allelic series)	8.89 upbm affinity estimate (log intensity, higher = more binding, comparable within an allelic series)
GTATCAGA	11.1 upbm affinity estimate (log intensity, higher = more binding, comparable within an allelic series)	10.3 upbm affinity estimate (log intensity, higher = more binding, comparable within an allelic series)	11.1 upbm affinity estimate (log intensity, higher = more binding, comparable within an allelic series)	9.63 upbm affinity estimate (log intensity, higher = more binding, comparable within an allelic series)	10.6 upbm affinity estimate (log intensity, higher = more binding, comparable within an allelic series)	10.9 upbm affinity estimate (log intensity, higher = more binding, comparable within an allelic series)	10.2 upbm affinity estimate (log intensity, higher = more binding, comparable within an allelic series)	11.1 upbm affinity estimate (log intensity, higher = more binding, comparable within an allelic series)	11.1 upbm affinity estimate (log intensity, higher = more binding, comparable within an allelic series)	11.1 upbm affinity estimate (log intensity, higher = more binding, comparable within an allelic series)	10.9 upbm affinity estimate (log intensity, higher = more binding, comparable within an allelic series)	10.9 upbm affinity estimate (log intensity, higher = more binding, comparable within an allelic series)	10.8 upbm affinity estimate (log intensity, higher = more binding, comparable within an allelic series)

— publication PMC11006913
